Here are results for 98 compounds from PubChem BioAssay AID1224817 (Yan Lab, Georgia Cancer Center, Augusta University, 2016).

About 25 (1%) of roughly 2,000 compounds were called active. The full list was thinned out, with actives kept by preference. A number with no mark means an inactive call.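 How the source made its calls: active means log2 luciferase ratio at or below -0.5849, meaning signal at two thirds of solvent-only control or lower; inactive means the rest.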

This test is described as follows: eIF4E expression suppression, luciferase knock-in reporter – cell-based, HT1080, primary screen (AID 1224817).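 Further: luciferase reports endogenous eIF4E expression since it is co-expressed from the native EIF4E locus.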 Particulars: HT1080 EIF4E-luc2 knock-in reporter, 16 h, at 2.5 µM, hits give low values.
For the compound `CC(=O)CC(=O)Nc1ccc2ccccc2c1`, the log2 luciferase activity ratio was 0.376.
Under `NCCSc1nc(-c2ccccc2)c(-c2ccccc2)o1` stands -0.0133; under `Oc1c(C(O)(c2ccccc2)c2ccc3ccccc3c2O)ccc2ccccc12`, 0.313; under `NCC(=O)C(O)C(O)C(O)CO` (stereo not drawn), 0.229.
Under `CN(C)CCCN=c1c2ccccc2n(C)c2[nH]c(=O)n(C)c(=O)c12` stands -0.0932; under `Cc1cc(N2CCCCC2)nc2ccc(Cc3ccc4nc(N5CCCCC5)cc(C)c4c3)cc12`, 0.559; under `COc1ccc2c(c1)O[C@H]1c3ccc(O)cc3OC[C@@H]21`, 0.161.
Turning to `Cc1c2cccc(Sc3ccccc3)c2c2c3c(cccc13)[S+](c1ccccc1)C2` (stereo not drawn), the log2 luciferase activity ratio was 0.38.
Under `COC(=O)C1OC(SCCN)C(O)C(O)C1O` (stereo not drawn) stands 0.246; under `Nc1ccccc1N=Nc1c(S(=O)(=O)O)cc2cc(S(=O)(=O)O)cc(O)c2c1O`, -0.0279.
The result for `O=S(=O)(O)C(c1ccccc1)C(O)c1ccccc1` (stereo not drawn) reads -0.161; that for `CC1(CC(=O)O)OC2CCCCCC2O1` (stereo not drawn) (tested in a mixture with another compound), 0.0163; that for `CN(C)Cc1c[nH]c2nc[nH]c(=O)c12`, 0.205.
The result for `CC(C)(C)CC(C)(C)c1cc(O)c(O)c(CN2CCCCC2)c1` reads -0.183; that for `CC1CC(C)CN(S(=O)(=O)c2cc(Cl)c(Oc3ccc([N+](=O)[O-])cc3Cl)c(Cl)c2)C1` (stereo not drawn), 0.55; that for `O=C(O)/C=C/C(=O)Nc1cccc2c1-c1ccccc1C2=O`, -0.335.
As to `O=C1c2cccc(O)c2C(=O)c2c(OC3OC(CO)C(O)C(O)C3O)cccc21` (stereo not drawn), the log2 luciferase activity ratio was -0.141.
The result for `N=C(CC(=O)Nc1ccccn1)c1ccccc1` reads 0.825; that for `O=C(O)C1CC[N-]CC1.O=C(O)C1CC[N-]CC1.[Cl][Pt+2]([Cl])([Cl])[Cl]`, -0.241.
The result for `O=S1(=O)C(c2ccccc2)C(N2CCCCC2)C1C1CC2c3ccccc3C1c1ccccc12` (stereo not drawn) reads 0.456; that for `N=C(N)SCCN1CCCCC1`, 0.0135.
On to `CC(C)(C)c1ccc(CN2CCN(C(c3ccccc3)c3ccc(Cl)cc3)CC2)cc1` (stereo not drawn), for which the log2 luciferase activity ratio was -0.0054.
The result for `COc1nc(N)nc2c1ncn2C1CC(O)C(CO)O1` (stereo not drawn) reads 0.0307; that for `COC(=O)[C@]1(C)CCC[C@]2(C)C3=CC(=O)[C@@]4(C(C)C)O[C@H]4[C@]3(O)CC[C@@H]12`, -0.359; that for `Fc1cccc(Cl)c1/C=N\N=C1c2ccccc2-c2ccccc21`, -0.123.
The result for `O=C1N[C@@H]([C@H]2CC[C@H](Cl)CN2)C(=O)N[C@H]1[C@H]1CC[C@H](Cl)CN1` reads -0.835 (active); that for `CC1=CC(C2/C(=N/O)C=C(C)CC2(C)C)C(O)C(C)(C)C1` (stereo not drawn), -0.118.
In the case of `C=C1C(=O)O[C@H]2[C@H]1[C@H](OC(=O)/C(C)=C\C)CC(=C)[C@@H]1[C@H](O)[C@H]3O[C@@]3(C)[C@@]12O`, the log2 luciferase activity ratio is 0.0107.
Under `O=[N+]([O-])c1nccn1CC(O)CN1CCCCC1` (stereo not drawn) stands 0.364; under `Cc1ccccc1C(=N)c1ccccc1Cc1cccc2ccccc12`, 0.0556; under `O=C(O)C(O)C(O)C(O)C(=O)CO` (stereo not drawn), -0.272.
On to `Cn1cc(NC(=O)c2cc(NC(=O)c3cc(NC=O)cn3C)cn2C)cc1C(=O)NCCC(=N)N`, for which the log2 luciferase activity ratio is -0.0884.
Consider `O=C(O)CC(Sc1ccccc1)c1ccccc1` (stereo not drawn), for which the log2 luciferase activity ratio was 0.113.
Under `O=C1OC(c2ccc(O)c(-c3ccccc3)c2)(c2ccc(O)c(-c3ccccc3)c2)c2c(Cl)c(Cl)c(Cl)c(Cl)c21` stands -0.153.
Under `COc1ccc2nc3cc(Cl)ccc3c(Nc3ccc(O)c(CN4CCN(C)CC4)c3)c2c1` stands 0.0343; under `Nc1ccc(N=Nc2ccc(-c3ccc(O)cc3)cc2)c2ccc(S(=O)(=O)O)cc12`, 0.247; under `C/C(=N\NC1=NCCN1)c1cn(C2=NCCN2)nc1C`, 0.0578.
The result for `Cc1nn(-c2ccc(S(=O)(=O)[O-])cc2)c([O-])c1N=[N+](C)c1ccc(-c2ccc(N=Nc3ccc4c(S(=O)(=O)[O-])cc(S(=O)(=O)[O-])c(N)c4c3[O-])c([O-])c2)cc1[O-].[Cu+2].[Cu+2].[Na+]` reads 0.162.
For the compound `Clc1ccc2c(NCCNC3CCCCC3)ccnc2c1`, the log2 luciferase activity ratio was -0.0725.
The result for `NNC(=O)C(O)C(O)C(=O)NN` (stereo not drawn) reads 0.225.
The result for `Cn1c([N+](=O)[O-])cnc1CN1CCN(CCO)CC1` reads 0.268; that for `C[N+](C)(C)/N=C/c1ccc(O)c(O)c1`, -0.303.
Under `C=C1C(=O)OC2C1C(OC(=O)/C(C)=C/C)CC(O)(CCl)C1C(OC(C)=O)C=C(C)C21O` (stereo not drawn) stands -1.14 (active); under `OC1C(O)C(O)C(O)C(O)C1O` (stereo not drawn), -0.102.
Regarding `NNC(=O)Cc1cccnc1`, the log2 luciferase activity ratio was 0.269.
Under `NCCSCCC(=O)O` stands -0.0504; under `CC(C)Cn1cnc2c(Sc3c([N+](=O)[O-])ncn3C)nc(N)nc21`, -0.473.
The result for `CC1CCCC(CC(=O)O)(CC(=O)O)C1` (stereo not drawn) reads 0.274; that for `CN(C)CC(O)c1ccc(Cl)c2ccccc12` (stereo not drawn), -0.0364; that for `Cn1c(=S)c2[nH]c(SCCCc3ccccc3)nc2n(C)c1=O`, 0.0675.
Consider `O=C(O)c1ccc(C(=O)O)c(C(=O)O)c1.[NH-]C1CCCCC1[NH-].[Pt+2]`, for which the log2 luciferase activity ratio is 0.127.
The result for `O=[N+]([O-])c1ccc(C2=Nn3c(nnc3-c3ccc(Cl)cc3)SC2)o1` reads 0.0802; that for `NC(Cc1c[nH]c2ccc([N+](=O)[O-])cc12)C(=O)O` (stereo not drawn), 0.208; that for `NC1(C(=O)NC2(C(=O)O)CCCC2)CCCC1`, 0.0359.
Under `O=C(O)c1ccc(NS(=O)(=O)Cc2ccccc2)cc1` stands 0.0192.
With `COc1ccc(/C=N/NC(=O)O)cc1`, the log2 luciferase activity ratio was 0.161.
The result for `O=C(O)/C(=C\c1ccc(O)cc1)c1cccc2ccccc12` reads -0.199.
Take `NCCN1C(=O)c2ccccc2C1(O)c1ccc(Cl)cc1` (stereo not drawn): the log2 luciferase activity ratio is 0.275.
Under `NC(N)=NC(N)=Nc1c(F)c(F)c(F)c(F)c1F` stands 0.115.
The result for `Oc1ccc2ccccc2c1CN(Cc1c(O)ccc2ccccc12)C1CCCCC1` reads -0.018; that for `C=C[C@]1(C)C[C@@H](OC(=O)CO)[C@@]2(C)[C@H](C)CC[C@]3(CCC(=O)[C@H]32)[C@@H](C)[C@@H]1O`, 0.127.
Take `O=C(O)CC1OCC=C2C[N+]3([O-])CCC45c6ccccc6NC4C1C2CC53` (stereo not drawn): the log2 luciferase activity ratio is 0.195.
Take `O=C1Nc2ccccc2/C1=N\[O-].O=C1Nc2ccccc2/C1=N\[O-].[Cu+2]`: the log2 luciferase activity ratio was 0.0071.
The result for `CC1(C)CC23C4COC(=O)C2CCC1C3CC4=O` (stereo not drawn) reads 0.113; that for `OCCN(CO)CO`, -0.297.
The result for `Nc1nccc(Nc2ccc(S(N)(=O)=O)cc2)n1` reads -0.103; that for `NC(N)=N/N=C/c1ccc(O)c(C(=O)O)c1`, 0.267.
Under `CN(C)Cc1cc(C(=O)O)cc(CN(C)C)c1O` stands -0.293.
For the compound `O=C(O)/C=C\C(=O)Nc1ccccn1`, the log2 luciferase activity ratio is 0.0837.
Regarding `CC12CCC3c4ccc(O)cc4CCC3C1C/C(=N\O)C2O` (stereo not drawn), the log2 luciferase activity ratio was -0.14.
The result for `CC(=O)Nc1cc(CN2CCCCC2)c(O)c2ncccc12` reads -0.0787; that for `NNC(=O)CS(=O)(=O)Nc1ncccn1`, -0.266; that for `O=C(O)CCn1cnc2c(=S)nc[nH]c21`, -0.179.
The result for `O=C(O)c1nn(-c2ccc(Cl)cc2)c2c1C(=O)c1ccccc1C2=O` reads 0.061; that for `C[N+]1(CCC(=O)c2ccccc2)CCC2CCC(C2)C1` (stereo not drawn), 0.0296; that for `OC1(c2ccccc2)c2ccccc2NC2=NCCN21` (stereo not drawn), 0.416.
The result for `c1ccc2cc(-c3cc(-c4cc(-c5ccc6ccccc6c5)on4)no3)ccc2c1` reads 0.0163; that for `O=C(O)CNC(=O)c1ccccc1O`, 0.226.
As to `C=C1C(=O)OC2CC(C)C3(O)CCC(=O)C3(C)CC12` (stereo not drawn), the log2 luciferase activity ratio is -0.237.
Under `NCCNCC(O)CO` (stereo not drawn) stands 0.073; under `NC(Cc1nn[nH]n1)C(=O)O` (stereo not drawn), -0.174.
The result for `Oc1cccnc1CN1CCCCC1` reads -0.635 (active); that for `CCCCN(c1ccccc1)c1ncnc2c1cnn2C`, -0.0702; that for `NC(=O)/C(=C\c1ccncc1)c1cccc2ccccc12`, -0.0804.
Under `CN(CCO)Cc1ncccc1O` stands -0.625 (active); under `CC(C)(CC(=O)Nc1ccccc1)C(=O)O`, -0.26.
For the compound `CN1CCN(c2nc3c(c(=O)n(C)c(=O)n3C)n2C)CC1`, the log2 luciferase activity ratio was -0.0962.
For the compound `CN(C)CCCn1c2c3ccccc3ccc2c2oc(=O)c3ccccc3c21`, the log2 luciferase activity ratio is -0.461.
Consider `COc1cccc2c1C(CO)N1C(C#N)C3CC(C(=O)O)C(C1C2)N3C` (stereo not drawn), for which the log2 luciferase activity ratio was -1.55 (active).
Under `Cc1nc(CN2CCCCC2)c(O)c(=O)[nH]1` stands -0.0244; under `CN1CC(c2ccccc2)C(O)(C2(c3ccccc3)CN(C)CC(c3ccccc3)C2=O)C(c2ccccc2)C1` (stereo not drawn), -0.0781.
The result for `O=C(O)CNC(=O)C1NC(C(F)(F)F)(C(F)(F)F)OC1(C(F)(F)F)C(F)(F)F` (stereo not drawn) reads 0.305; that for `Cc1c(-c2nc(N)nc(C3CC3)c2C)nc(N)nc1C1CC1`, -0.199; that for `CC1(C)C(CC(=O)O)CCCC1CC(=O)O` (stereo not drawn), -0.193.
Under `N=C1C(O)C2(I)c3ccccc3N3C(=N)C(O)C4c5ccccc5N1C4C32` (stereo not drawn) stands 0.988.
Consider `O=C(N/N=C/c1ccc2c(c1)CCC2)c1ccccc1O`, for which the log2 luciferase activity ratio was 0.157.
The result for `O=C(O)C(=O)/C=C(\O)c1ccc(Br)cc1` reads -0.065; that for `CN(C)c1ccc2nc3c(C(=O)O)cc(=O)c(O)c-3oc2c1`, -2.21 (active).
